In the supplement of paper PMC10849652:
The full data set covers some 7,900 targets. This sample favours those with a hit. About 0.6% of all pairs of compound and target were hits.

How the values were obtained:
Experiment in all cases: log2 fold change, soluble protein after heating vs DMSO (PISA); higher = thermal stabilisation; K562 cells, 10 uM, 30 min; active = over 0.2 and 3.5 SD of the protein, either way, in both replicates (recomputed)
IRAK-1-4 Inhibitor I = compound: C1COCCN1CCN2C3=CC=CC=C3N=C2NC(=O)C4=CC(=CC=C4)[N+](=O)[O-] [IRAK-1-4 Inhibitor I]
How it was run: (§1)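 K562 cells at 2×10^6 cells/mL were given 10 μM compound for 30 min. Aliquots then went through 3 min of heating across 48°C-58°C, were pooled, and were extracted in PBS with 0.5% NP-40 at 4°C, and the supernatant after 21,000xg for 90 min was quantified by TMTpro 16plex LC-MS/MS with channel sums equalised. Thermal stability relative to control samples, from duplicates, is given as log2 fold change.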

ibrutinib = compound: C=CC(=O)N1CCC[C@@H](n2nc(-c3ccc(Oc4ccccc4)cc3)c3c(N)ncnc32)C1 [ibrutinib]
How it was run: as §1

[1] = compound: CC(=O)c1cnc2ccc(-c3cc(Cl)c(O)c(Cl)c3)nc2c1N[C@H]1CC[C@H](CN(C)C)CC1
How it was run: as §1

ralimetinib = compound: CC(C)(C)Cn1c(N)nc2ccc(-c3[nH]c(C(C)(C)C)nc3-c3ccc(F)cc3)nc21 [ralimetinib]
How it was run: as §1

[2] = compound: CC(C)(O)CC(=O)NCCn1ccc2ncnc(Nc3ccc(Oc4cccc(C(F)(F)F)c4)c(Cl)c3)c21
How it was run: as §1

[3] = compound: CC(C)C1=C2N=C(C=C(N2N=C1)NCC3=CC=CC=C3)NCCCCCCN
How it was run: as §1

[4] = compound: CC(C)C[C@@H](C=O)NC(=O)[C@H](CC(C)C)NC(=O)[C@H](CC(C)C)NC(=O)OCc1ccccc1
How it was run: as §1

pinometostat = compound: CC(C)N(C[C@H]1O[C@@H](n2cnc3c(N)ncnc32)[C@H](O)[C@@H]1O)[C@H]1C[C@@H](CCc2nc3cc(C(C)(C)C)ccc3[nH]2)C1 [pinometostat]
How it was run: as §1

[5] = compound: CC1=C(C(CC(=O)N1)C2=CC=C(C=C2)C(F)(F)F)C(=O)NC3=C(C=C4C(=C3)C=NN4)F
How it was run: as §1

[6] = compound: CC1=C(C2=C(C=C1)C(=O)C3=CC=CC=C3N2CCCN)C
How it was run: as §1

[7] = compound: CC1=C(C=C(C=C1)NC(=O)C2=CC(=CC=C2)C(C)(C)C#N)NC3=CC4=C(C=C3)N=CN(C4=O)C
How it was run: as §1

[8] = compound: CC1=C(C=C(C=C1)NC(=O)C2=CC(=CC=C2)N(C)C)NC(=O)C3=CC=C(C=C3)O
How it was run: as §1

[9] = compound: CC1=CC=C(C=C1)SC2=C3C=C(SC3=CN=C2)C(=O)N
How it was run: as §1

[10] = compound: CC1=NC(=CC=C1)C2=C(N=C(N2)C(C)(C)C)C3=CC4=NC=CN=C4C=C3
How it was run: as §1

Nexturastat A = compound: CCCCN(Cc1ccc(C(=O)NO)cc1)C(=O)Nc1ccccc1 [Nexturastat A]
How it was run: as §1

vemurafenib = compound: CCCS(=O)(=O)Nc1ccc(F)c(C(=O)c2c[nH]c3ncc(-c4ccc(Cl)cc4)cc23)c1F [vemurafenib]
How it was run: as §1

[11] = compound: CCCS(=O)(=O)Nc1ccc(F)c(C(=O)c2c[nH]c3ncc(Cl)cc23)c1F
How it was run: as §1

[12] = compound: CCCc1cc(C)[nH]c(=O)c1CNC(=O)c1cc(-c2ccnc(N3CCN(C)CC3)c2)cc2c1cnn2C(C)C
How it was run: as §1

givinostat = compound: CCN(CC)Cc1ccc2cc(COC(=O)Nc3ccc(C(=O)NO)cc3)ccc2c1 [givinostat]
How it was run: as §1

barasertib = compound: CCN(CCCOc1ccc2c(Nc3cc(CC(=O)Nc4cccc(F)c4)[nH]n3)ncnc2c1)CCOP(=O)(O)O [barasertib]
How it was run: as §1

Measured: log2 fold change

ABHD17A isoform 2 (UniProt Q96GS6)
inactive: IRAK-1-4 Inhibitor I 0.076 | ibrutinib 0.001 | [1] -0.042 | ralimetinib -0.034 | [2] -0.078 | [3] -0.126 | [4] 0.062 | pinometostat 0.079 | [5] -0.042 | [6] 0.077 | [7] -0.004 | [8] -0.031 | [9] 0.035 | [10] -0.068 | Nexturastat A 0.034 | vemurafenib -0.039 | [11] -0.032 | [12] -0.021 | givinostat -0.313 | barasertib 0.016

AP2B1 isoform 2 (UniProt P63010)
inactive: IRAK-1-4 Inhibitor I -0.002 | ibrutinib 0.025 | [1] -0.034 | ralimetinib 0 | [2] 0.008 | [3] 0.029 | [4] 0.005 | pinometostat 0.011 | [5] 0.027 | [6] 0.035 | [7] 0.016 | [8] 0.018 | [9] 0.021 | [10] 0.018 | Nexturastat A 0.033 | vemurafenib 0.031 | [11] 0.039 | [12] -0.021 | givinostat 0.015 | barasertib -0.013

ACSL1 (UniProt P33121)
inactive: IRAK-1-4 Inhibitor I -0.004 | ibrutinib 0.017 | [1] -0.037 | ralimetinib -0.018 | [2] 0.01 | [4] -0.057 | pinometostat 0.008 | [5] 0.058 | [6] 0.03 | [7] 0.01 | [8] 0.01 | [9] 0.031 | [10] 0.056 | Nexturastat A -0.115 | vemurafenib -0.021 | [11] 0.041 | [12] -0.018 | givinostat -0.034 | barasertib -0.002
active: [3] -0.243

ATG4B isoform 2 (UniProt Q9Y4P1)
Sequence of UniProt Q9Y4P1 (Q9Y4P1 whole entry, looked up): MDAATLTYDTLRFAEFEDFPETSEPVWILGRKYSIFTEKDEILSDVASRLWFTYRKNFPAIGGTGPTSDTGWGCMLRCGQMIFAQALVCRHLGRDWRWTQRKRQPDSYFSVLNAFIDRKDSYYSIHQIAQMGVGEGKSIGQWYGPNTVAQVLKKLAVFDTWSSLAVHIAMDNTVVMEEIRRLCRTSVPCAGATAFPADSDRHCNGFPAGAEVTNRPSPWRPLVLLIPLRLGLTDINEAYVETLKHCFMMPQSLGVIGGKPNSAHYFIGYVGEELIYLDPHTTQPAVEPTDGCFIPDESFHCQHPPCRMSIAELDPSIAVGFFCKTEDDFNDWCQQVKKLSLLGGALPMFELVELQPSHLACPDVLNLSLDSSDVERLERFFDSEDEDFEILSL
inactive: IRAK-1-4 Inhibitor I 0.127 | ibrutinib -0.038 | [1] -0.102 | ralimetinib 0.134 | [2] -0.194 | [3] -0.299 | [4] -0.137 | pinometostat -0.013 | [5] -0.031 | [6] 0.114 | [7] -0.046 | [8] -0.287 | [9] 0.218 | [10] -0.072 | Nexturastat A 0.132 | vemurafenib 0.087 | [11] -0.02 | [12] 0.031 | givinostat 0.126 | barasertib 0.126

ALDH1B1 (UniProt P30837)
Sequence of UniProt P30837 (P30837 whole entry, looked up): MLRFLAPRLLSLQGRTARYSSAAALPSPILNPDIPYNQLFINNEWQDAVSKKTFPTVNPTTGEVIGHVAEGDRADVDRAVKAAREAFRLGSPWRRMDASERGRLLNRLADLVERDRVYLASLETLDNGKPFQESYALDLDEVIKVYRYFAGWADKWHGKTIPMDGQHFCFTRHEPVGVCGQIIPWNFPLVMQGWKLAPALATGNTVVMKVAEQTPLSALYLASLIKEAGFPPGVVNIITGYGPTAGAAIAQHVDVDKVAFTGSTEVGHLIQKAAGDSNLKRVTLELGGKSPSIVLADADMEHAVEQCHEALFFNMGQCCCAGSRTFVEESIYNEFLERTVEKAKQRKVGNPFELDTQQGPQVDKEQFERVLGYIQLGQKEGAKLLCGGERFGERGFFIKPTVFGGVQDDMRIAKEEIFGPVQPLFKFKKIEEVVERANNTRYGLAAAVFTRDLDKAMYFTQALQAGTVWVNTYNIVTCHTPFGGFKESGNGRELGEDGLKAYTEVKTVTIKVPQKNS
inactive: IRAK-1-4 Inhibitor I 0.051 | ibrutinib 0.031 | [1] -0.009 | ralimetinib -0.004 | [2] -0.072 | [3] 0.132 | [4] -0.01 | pinometostat -0.022 | [5] -0.054 | [6] 0.221 | [7] 0.054 | [8] 0.008 | [9] 0.128 | [10] 0.017 | Nexturastat A -0.104 | vemurafenib 0.011 | [11] 0.032 | [12] -0.016 | givinostat 0.032 | barasertib -0.001

ALDH9A1 isoform 3 (UniProt P49189)
inactive: IRAK-1-4 Inhibitor I 0.059 | ibrutinib 0.025 | [1] 0.003 | ralimetinib -0.047 | [2] -0.004 | [3] 0.019 | [4] -0.022 | pinometostat -0.013 | [5] 0.028 | [6] -0.003 | [7] 0.01 | [8] 0.012 | [9] 0.03 | [10] 0.01 | Nexturastat A -0.049 | vemurafenib 0.006 | [11] 0.006 | [12] -0.019 | givinostat -0.005 | barasertib 0.01

AAMP (UniProt Q13685)
inactive: IRAK-1-4 Inhibitor I 0.007 | ibrutinib 0.023 | [1] 0.064 | ralimetinib 0.031 | [2] 0.04 | [3] -0.051 | [4] -0.02 | pinometostat 0.007 | [5] 0 | [7] 0 | [8] -0.006 | [9] -0.028 | [10] -0.04 | Nexturastat A 0.012 | vemurafenib -0.018 | [11] 0.018 | [12] -0.041 | givinostat 0.033 | barasertib -0.006
active: [6] 0.225

ARPP19 (UniProt P56211)
inactive: IRAK-1-4 Inhibitor I 0.052 | ibrutinib -0.009 | [1] 0 | ralimetinib 0.048 | [2] -0.051 | [3] 0.048 | [4] -0.071 | pinometostat -0.157 | [5] 0.069 | [6] -0.074 | [7] -0.012 | [8] 0.199 | [9] 0.057 | [10] 0.125 | Nexturastat A -0.04 | vemurafenib 0.041 | [11] 0.043 | [12] -0.106 | givinostat -0.003 | barasertib -0.012

AKAP8 (UniProt O43823)
Sequence of UniProt O43823 (O43823 whole entry, looked up): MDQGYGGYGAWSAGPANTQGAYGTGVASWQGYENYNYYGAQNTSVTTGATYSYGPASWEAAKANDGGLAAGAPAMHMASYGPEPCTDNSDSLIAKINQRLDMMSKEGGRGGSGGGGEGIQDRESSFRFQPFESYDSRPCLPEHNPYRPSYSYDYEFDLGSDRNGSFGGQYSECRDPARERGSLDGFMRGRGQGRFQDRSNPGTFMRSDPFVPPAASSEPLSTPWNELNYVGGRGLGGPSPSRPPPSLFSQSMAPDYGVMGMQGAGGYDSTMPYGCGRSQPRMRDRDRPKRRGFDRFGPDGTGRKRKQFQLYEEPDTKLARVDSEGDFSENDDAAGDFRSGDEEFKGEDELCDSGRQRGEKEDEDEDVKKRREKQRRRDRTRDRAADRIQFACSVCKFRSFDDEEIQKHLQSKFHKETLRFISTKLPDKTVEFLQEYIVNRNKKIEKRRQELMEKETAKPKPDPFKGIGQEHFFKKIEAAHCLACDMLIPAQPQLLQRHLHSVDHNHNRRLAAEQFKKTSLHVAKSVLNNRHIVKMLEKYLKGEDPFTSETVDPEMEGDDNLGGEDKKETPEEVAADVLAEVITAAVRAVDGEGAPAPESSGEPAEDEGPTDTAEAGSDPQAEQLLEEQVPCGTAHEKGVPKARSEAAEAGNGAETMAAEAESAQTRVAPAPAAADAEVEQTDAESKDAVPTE
inactive: IRAK-1-4 Inhibitor I 0.058 | ibrutinib 0.002 | [1] -0.205 | ralimetinib -0.018 | [2] -0.097 | [3] 0.019 | [4] 0.054 | pinometostat 0.003 | [5] 0.056 | [6] -0.113 | [7] -0.082 | [8] 0.029 | [9] -0.03 | [10] -0.009 | vemurafenib -0.062 | [11] -0.05 | [12] -0.034 | givinostat -0.027 | barasertib 0.024
active: Nexturastat A 0.313

ACP1 isoform 2 (UniProt P24666)
inactive: IRAK-1-4 Inhibitor I -0.082 | ibrutinib -0.028 | [1] -0.013 | ralimetinib 0.009 | [3] -0.109 | [4] -0.039 | pinometostat 0.073 | [5] -0.061 | [7] 0.008 | [8] -0.013 | [9] 0.025 | [10] -0.008 | Nexturastat A 0.08 | vemurafenib 0.031 | [11] 0.026 | [12] 0.043 | givinostat 0.058 | barasertib 0.074
active: [2] -0.264 | [6] -0.296

BOP1 (UniProt Q14137)
Sequence of UniProt Q14137 (Q14137 whole entry, looked up): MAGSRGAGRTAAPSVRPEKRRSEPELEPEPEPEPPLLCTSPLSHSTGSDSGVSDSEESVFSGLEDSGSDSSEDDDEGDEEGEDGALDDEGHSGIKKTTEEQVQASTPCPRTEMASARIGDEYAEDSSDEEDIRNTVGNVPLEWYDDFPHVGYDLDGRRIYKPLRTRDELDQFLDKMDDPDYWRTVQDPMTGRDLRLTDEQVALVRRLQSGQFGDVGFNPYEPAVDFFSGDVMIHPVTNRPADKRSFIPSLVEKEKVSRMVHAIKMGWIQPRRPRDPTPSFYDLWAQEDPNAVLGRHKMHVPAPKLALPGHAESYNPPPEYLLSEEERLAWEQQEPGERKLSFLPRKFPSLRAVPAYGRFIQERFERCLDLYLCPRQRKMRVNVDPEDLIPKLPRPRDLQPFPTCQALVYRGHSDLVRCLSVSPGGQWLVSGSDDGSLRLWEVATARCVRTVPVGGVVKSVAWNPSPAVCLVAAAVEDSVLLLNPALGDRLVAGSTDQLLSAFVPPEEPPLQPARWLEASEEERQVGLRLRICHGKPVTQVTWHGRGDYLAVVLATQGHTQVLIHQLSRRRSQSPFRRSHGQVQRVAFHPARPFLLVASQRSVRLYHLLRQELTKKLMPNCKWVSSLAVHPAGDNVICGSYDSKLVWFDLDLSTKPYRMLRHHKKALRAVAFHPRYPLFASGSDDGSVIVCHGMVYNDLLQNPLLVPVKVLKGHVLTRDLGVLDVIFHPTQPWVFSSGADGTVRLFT
inactive: IRAK-1-4 Inhibitor I -0.039 | ibrutinib 0.01 | [1] -0.083 | ralimetinib 0.041 | [2] 0.119 | [3] -0.068 | [4] 0.031 | pinometostat 0.021 | [5] 0.01 | [6] -0.078 | [7] -0.06 | [8] 0.007 | [9] 0.015 | [10] 0.023 | Nexturastat A 0.162 | vemurafenib 0.047 | [11] -0.006 | [12] 0.055 | givinostat 0.09 | barasertib -0.054

ARAF (UniProt P10398)
Sequence of UniProt P10398 (P10398 whole entry, looked up): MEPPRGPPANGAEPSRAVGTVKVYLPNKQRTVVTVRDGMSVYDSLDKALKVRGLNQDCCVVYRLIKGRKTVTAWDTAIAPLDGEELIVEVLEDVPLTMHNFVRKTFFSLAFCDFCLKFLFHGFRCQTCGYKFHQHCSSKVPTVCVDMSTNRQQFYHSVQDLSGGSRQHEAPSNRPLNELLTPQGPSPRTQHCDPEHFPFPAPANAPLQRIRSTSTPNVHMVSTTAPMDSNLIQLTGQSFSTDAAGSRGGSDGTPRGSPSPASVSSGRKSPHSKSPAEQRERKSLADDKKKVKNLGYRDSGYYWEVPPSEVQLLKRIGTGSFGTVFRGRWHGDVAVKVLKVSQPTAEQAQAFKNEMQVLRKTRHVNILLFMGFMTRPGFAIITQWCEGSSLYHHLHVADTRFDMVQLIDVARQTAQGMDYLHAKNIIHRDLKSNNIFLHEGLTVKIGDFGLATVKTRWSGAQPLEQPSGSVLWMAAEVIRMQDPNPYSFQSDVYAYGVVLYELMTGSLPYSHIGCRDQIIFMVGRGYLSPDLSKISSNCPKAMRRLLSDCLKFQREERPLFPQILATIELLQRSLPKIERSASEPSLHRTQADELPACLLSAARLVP
inactive: IRAK-1-4 Inhibitor I 0.011 | ibrutinib 0.005 | [1] -0.13 | ralimetinib 0.097 | [2] -0.064 | [3] -0.056 | [4] 0.021 | pinometostat 0.043 | [5] -0.018 | [6] 0.041 | [7] 0.063 | [8] -0.049 | [9] -0.069 | [10] -0.007 | Nexturastat A 0.003 | vemurafenib 0.064 | [11] 0.123 | [12] 0.019 | givinostat 0.029 | barasertib 0.074

ABCB6 (UniProt Q9NP58)
active: [3] -0.489
inactive: IRAK-1-4 Inhibitor I -0.018 | ibrutinib 0.003 | [1] 0.021 | ralimetinib 0.051 | [2] -0.073 | [4] -0.007 | pinometostat 0.037 | [5] -0.058 | [6] 0.065 | [7] 0.085 | [8] -0.084 | [9] 0.019 | [10] 0.019 | Nexturastat A 0.001 | vemurafenib 0.073 | [11] -0.022 | [12] -0.041 | givinostat -0.002 | barasertib 0.008

AGO1 (UniProt Q9UL18)
inactive: IRAK-1-4 Inhibitor I 0.02 | ibrutinib 0.05 | [1] 0.019 | ralimetinib -0.023 | [2] -0.001 | [3] -0.01 | [4] 0.07 | pinometostat 0.061 | [5] 0.144 | [6] 0.076 | [7] -0.213 | [8] -0.021 | [9] -0.025 | [10] 0.193 | Nexturastat A 0.084 | vemurafenib -0.023 | [11] -0.006 | [12] -0.111 | givinostat 0.071 | barasertib -0.064

AGRN (UniProt O00468)
Sequence of UniProt O00468 (O00468 whole entry, looked up): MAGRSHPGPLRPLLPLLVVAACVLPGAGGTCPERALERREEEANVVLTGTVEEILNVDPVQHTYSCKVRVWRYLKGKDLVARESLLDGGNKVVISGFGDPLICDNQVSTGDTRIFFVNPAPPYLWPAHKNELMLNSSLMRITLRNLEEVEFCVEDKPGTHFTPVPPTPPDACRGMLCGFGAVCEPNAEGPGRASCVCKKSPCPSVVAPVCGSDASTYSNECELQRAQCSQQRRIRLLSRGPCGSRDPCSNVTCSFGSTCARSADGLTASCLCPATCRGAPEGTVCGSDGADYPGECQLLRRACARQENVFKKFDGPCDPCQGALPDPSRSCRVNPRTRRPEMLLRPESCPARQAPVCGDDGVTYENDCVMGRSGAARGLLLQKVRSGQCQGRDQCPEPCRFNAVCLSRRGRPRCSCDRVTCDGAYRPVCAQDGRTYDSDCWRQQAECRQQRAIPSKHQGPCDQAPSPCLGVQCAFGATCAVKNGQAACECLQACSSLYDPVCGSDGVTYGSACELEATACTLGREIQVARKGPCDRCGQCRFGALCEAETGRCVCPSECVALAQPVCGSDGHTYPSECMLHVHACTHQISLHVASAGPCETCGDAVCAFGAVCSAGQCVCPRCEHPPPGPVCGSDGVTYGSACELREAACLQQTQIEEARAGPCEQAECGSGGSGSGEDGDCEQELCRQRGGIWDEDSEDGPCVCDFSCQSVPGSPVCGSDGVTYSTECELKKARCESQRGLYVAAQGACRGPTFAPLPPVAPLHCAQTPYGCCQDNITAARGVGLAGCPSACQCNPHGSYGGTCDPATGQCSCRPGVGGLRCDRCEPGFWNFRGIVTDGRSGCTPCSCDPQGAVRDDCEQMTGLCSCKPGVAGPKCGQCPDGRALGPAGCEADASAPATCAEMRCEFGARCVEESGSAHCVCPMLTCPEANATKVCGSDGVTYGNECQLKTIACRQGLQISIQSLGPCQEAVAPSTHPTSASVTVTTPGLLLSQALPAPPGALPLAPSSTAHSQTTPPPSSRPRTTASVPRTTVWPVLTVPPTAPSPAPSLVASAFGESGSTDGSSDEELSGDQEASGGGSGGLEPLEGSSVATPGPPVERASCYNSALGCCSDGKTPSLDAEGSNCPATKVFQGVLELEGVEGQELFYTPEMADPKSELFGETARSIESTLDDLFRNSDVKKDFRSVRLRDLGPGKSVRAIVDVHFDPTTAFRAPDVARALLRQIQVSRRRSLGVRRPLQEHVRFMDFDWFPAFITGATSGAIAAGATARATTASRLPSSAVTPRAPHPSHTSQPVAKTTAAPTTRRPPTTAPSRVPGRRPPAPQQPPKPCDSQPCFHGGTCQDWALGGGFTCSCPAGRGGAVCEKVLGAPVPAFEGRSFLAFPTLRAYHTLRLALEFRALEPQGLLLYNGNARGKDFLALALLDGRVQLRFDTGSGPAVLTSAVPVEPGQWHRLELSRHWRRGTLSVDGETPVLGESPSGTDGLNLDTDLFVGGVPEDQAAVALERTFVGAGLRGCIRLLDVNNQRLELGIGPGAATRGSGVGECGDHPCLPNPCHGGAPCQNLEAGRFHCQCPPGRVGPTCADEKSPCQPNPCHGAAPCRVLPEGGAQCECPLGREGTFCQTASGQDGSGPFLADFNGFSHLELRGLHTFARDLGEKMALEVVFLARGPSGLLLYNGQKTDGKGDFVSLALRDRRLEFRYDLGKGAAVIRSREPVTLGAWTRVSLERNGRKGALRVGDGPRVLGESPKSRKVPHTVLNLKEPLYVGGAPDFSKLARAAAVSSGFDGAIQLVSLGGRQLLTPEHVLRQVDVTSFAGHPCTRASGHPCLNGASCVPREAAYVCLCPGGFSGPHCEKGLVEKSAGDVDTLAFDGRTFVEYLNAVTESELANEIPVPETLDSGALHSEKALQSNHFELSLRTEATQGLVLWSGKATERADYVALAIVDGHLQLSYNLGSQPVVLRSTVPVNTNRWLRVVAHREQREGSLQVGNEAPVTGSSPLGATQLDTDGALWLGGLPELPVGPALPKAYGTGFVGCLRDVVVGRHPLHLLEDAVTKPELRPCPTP
inactive: IRAK-1-4 Inhibitor I -0.205 | ibrutinib 0.09 | [1] -0.025 | ralimetinib 0.125 | [2] -0.022 | [3] 0.156 | [4] -0.066 | pinometostat -0.005 | [5] 0.078 | [6] 0.014 | [7] -0.089 | [8] -0.294 | [9] -0.031 | [10] 0.014 | Nexturastat A -0.051 | vemurafenib -0.025 | [11] -0.072 | [12] 0.024 | givinostat -0.011 | barasertib 0.011

AKT2 (UniProt P31751)
inactive: IRAK-1-4 Inhibitor I -0.013 | ibrutinib -0.033 | [1] -0.039 | ralimetinib -0.015 | [2] -0.027 | [3] -0.179 | [4] 0 | pinometostat -0.016 | [5] 0.023 | [6] -0.011 | [7] 0.018 | [8] 0.033 | [9] 0.006 | [10] 0.019 | Nexturastat A 0.069 | vemurafenib -0.007 | [11] 0.015 | [12] -0.017 | givinostat 0.069 | barasertib 0.079
